Measured values taken from PubChem BioAssay (NCI).
About 83,000 compounds went through this panel and 20% of them were active in at least one assay; those are over-represented in the sample as a whole.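 Testing used 96-well plates and a 48-hour single-concentration exposure. Example: -40 means 40% of the starting cells died.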 A number with no mark means an inactive call. Activity calls are given as the source filed them. Rule for the calls: active = growth percent below 10; inactive = the rest.

Experiments:
Assay in all cases: NCI-60 one-dose screen, 48 h (100 = growth as untreated, 0 = no growth, -100 = all killed)
Conditions in all cases: 10 µM unless noted
[1] = tested on: SR leukemia
[2] = tested on: RPMI-8226 leukemia
[3] = tested on: OVCAR-8 ovarian
[4] = tested on: OVCAR-5 ovarian
[5] = tested on: OVCAR-4 ovarian
[6] = tested on: SK-OV-3 ovarian
[7] = tested on: IGROV1 ovarian
[8] = tested on: OVCAR-3 ovarian
[9] = tested on: HS 578T breast
[10] = tested on: NCI/ADR-RES ovarian
[11] = tested on: T-47D breast
[12] = tested on: BT-549 breast
[13] = tested on: MDA-MB-435 melanoma
[14] = tested on: SW-620 colon
[15] = tested on: MCF7 breast
[16] = tested on: HCT-116 colon
[17] = tested on: HCC-2998 colon
[18] = tested on: KM12 colon

| SMILES | growth [1] | growth [2] | growth [3] | growth [4] | growth [5] | growth [6] | growth [7] | growth [8] | growth [9] | growth [10] | growth [11] | growth [12] | growth [13] | growth [14] | growth [15] | growth [16] | growth [17] | growth [18] |
| --- | --- | --- | --- | --- | --- | --- | --- | --- | --- | --- | --- | --- | --- | --- | --- | --- | --- | --- |
| CC(=O)OC1Oc2cc(C)c(C)cc2-c2oc(=O)c(-c3cc4ccc(N(C)C)cc4oc3=O)cc21 (stereo not given) | -41.6% (active) | 29.4% | 75.9% | 86.4% | 89.8% | 78.2% | 93.2% | 94.1% | 112% | 64.7% | 26.3% | 59.3% | 72.6% | 104% | 78.6% | 48.3% | 106% | 94.5% |
| COc1cccc(/C=C\C(=O)c2ccccc2)c1 | 47.5% | 6.17% (active) | 81.4% | 94.7% | 47.4% | 107% | 2.47% (active) | -4.31% (active) | 85.8% | 88% | 56.5% | 97.4% | 72.9% | 15% | 11.5% | 16.2% | 104% | 8.52% (active) |
| CS(=O)(CCCCN=C=S)=NC(=O)c1c(F)c(F)c(F)c(F)c1F (stereo not given) | 23.1% | -3.75% (active) | 97.3% | 100% | 112% | 97.3% | 106% | 102% | 88.7% | 103% | 44.2% | 97.1% | 99.1% | 74.5% | 12.8% | 86.4% | 94% | 54.2% |
| CC1=NNC(=O)C1C (stereo not given) | 121% | 73.1% | 83.3% | 122% | 128% | 101% | 106% | 109% | 90.8% | 105% | 104% | 284% | 104% | 98% | 104% | 84.2% | 103% | 102% |
| CCN(CC)c1ccc(/C=C/C2=[N+](C)c3ccccc3C2(C)C)cc1 | 28.1% | -20.9% (active) | 24.7% | 34.7% | 40.6% | -0.178% (active) | 18.6% | 5.97% (active) | 27% | 84.8% | 14% | 0.697% (active) | -1.89% (active) | 15.4% | 4.72% (active) | 13.1% | 24.1% | -28% (active) |
| CCNS(=O)(=O)c1ncnc2nc[nH]c12 | 101% | 92% | 114% | 102% | 102% | 108% | 96.9% | 113% | 144% | 99.7% | 104% | 129% | 101% | 101% | 102% | 117% | 114% | 119% |
| Cc1ccc2c(c1)C(=O)c1c-2c(OCCCN(C)C)nc2ccccc12 | -27.5% (active) | -16.3% (active) | 17.2% | 51.6% | 27.3% | 60.3% | 3.1% (active) | 55% | 35.3% | 25.1% | 63.4% | 71.5% | -32.1% (active) | -57.3% (active) | -75.8% (active) | 21% | -15.2% (active) | -46.4% (active) |
| Cc1ccc(SCN2CCN(c3cccc(Cl)c3)CC2)cc1 | 91.7% | 164% | 110% | 112% | 108% | 111% | 80.4% | 106% | 111% | 98.9% | 86.7% | 62.7% | 89.7% | 107% | 85.2% | 91.6% | 100% | 104% |
| Nc1c(C(=O)Nc2cccc3c2OCCO3)sc2nc3c(cc12)CN(Cc1ccccc1)CC3 | 35.5% | 77.5% | 87.7% | 95.3% | 74.5% | 89.2% | 60.7% | 26.7% | 66% | 53% | 68.2% | 69.7% | 6.47% (active) | 47.6% | 28.3% | 45.4% | 101% | 59.4% |
| Cl/C(=N\Nc1ccccc1)c1ccccc1 | 123% | 104% | 75.8% | 99.1% | 92.1% | 89.4% | 85.6% | 91.4% | 108% | 82.9% | 89.9% | 98.8% | 80.6% | 105% | 87.4% | 102% | 102% |  |
| NCc1cn2cc(Cl)sc2n1 | 102% | 106% | 105% | 98% | 100% | 103% | 109% | 114% | 113% | 111% | 111% | 111% | 113% | 106% | 95% | 107% | 102% | 106% |
| S=c1[nH]nc(CSc2ncnc3c2c(-c2ccccc2)cn3-c2ccc(Cl)cc2)o1 | 105% | 98% | 97.5% | 104% | 95.4% | 78.2% | 92.3% | 101% | 94.5% | 99.3% | 90.6% | 107% | 104% | 95.2% | 93.7% | 93.8% | 104% | 98.7% |
| CNC(=O)c1cc(Oc2ccc3nc(NC(=O)Nc4ccc(CN5CCOCC5)c(C(F)(F)F)c4)sc3c2)ccn1 | -0.0928% (active) | 5.34% (active) | 18% | 38.6% | 20% | 79.1% | 40% | 6.85% (active) | 47.3% | 4.65% (active) | 22.7% | 12.2% | 13% | 27.4% | 6.95% (active) | 6.2% (active) | 32.3% | 6.28% (active) |
| CCOC(=O)c1cnc2cc(Cl)c(F)cc2c1Nc1cccc(NS(C)(=O)=O)c1 | 112% | 105% | 102% | 93.2% | 95.5% | 111% | 91% | 102% | 93.7% | 81% | 93.5% | 105% | 104% | 94.1% | 92.5% | 86.5% | 98.4% | 93.8% |
| COc1ccc(N(Cc2cc(OC)c(OC)c(OC)c2)C2OC(=O)c3ccccc32)cc1 (stereo not given) | 12.1% | 10.6% | 22.1% | 65.5% | 62.7% | 13.3% | 36.3% | -18.4% (active) | 22.1% | 10.1% | 45.8% | 66.1% | -55% (active) | 20.3% | 16.4% | 23% | 43.9% | 27.7% |
| CCOC(=O)N1CCN(c2nc(Nc3cc(C)[nH]n3)c3ccccc3n2)CC1 | 17.3% | 37.3% | 74% | 55.9% | 49.5% | 47.8% | 35.6% | 55.3% | 29.6% | 55.4% | 37.4% | 56.8% | 14% | 41.8% | 27.5% | 34.1% | 69% | 21.4% |
| O=C1/C(=C/c2ccc(Cl)c(Cl)c2)CN(C(=O)CCN2CCC(=NO)CC2)C/C1=C\c1ccc(Cl)c(Cl)c1 | -14% (active) | -37.2% (active) | -95.5% (active) | -71.3% (active) | -96.6% (active) | -55.7% (active) | -63.3% (active) | -97.8% (active) | -28.5% (active) | -60.2% (active) | -79.9% (active) | -87.9% (active) | -93.8% (active) | -62.9% (active) | -53.8% (active) | -47.1% (active) | -77.1% (active) | -80.9% (active) |
